The values that follow come from PubChem BioAssay (NCATS).

Records with an inconclusive call do not appear. Where a call stands in place of a potency, no number is given. Activity calls are given as the source filed them. Calls come from the whole dose curve.

This assay deals with Nucleoprotein (Lymphocytic choriomeningitis virus (strain Armstrong)) (UniProt P09992). In words: qHTS for Inhibitors of the Functional Ribonucleoprotein Complex (vRNP) of Lymphocytic Choriomeningitis Arenaviruses (LCMV): LCMV Primary Screen - GLuc reporter signal (AID 1347086). Note: nearly all actives have a fitted effect of over 70% in size. Conditions: LCMV minigenome vRNP cell assay, Gaussia luciferase reporter; series mostly up to 57.5 µM. A general note: Quantitative high-throughput screening tests each substance at several concentrations.
Chain of Nucleoprotein (Lymphocytic choriomeningitis virus (strain Armstrong)) (P09992 whole entry, looked up): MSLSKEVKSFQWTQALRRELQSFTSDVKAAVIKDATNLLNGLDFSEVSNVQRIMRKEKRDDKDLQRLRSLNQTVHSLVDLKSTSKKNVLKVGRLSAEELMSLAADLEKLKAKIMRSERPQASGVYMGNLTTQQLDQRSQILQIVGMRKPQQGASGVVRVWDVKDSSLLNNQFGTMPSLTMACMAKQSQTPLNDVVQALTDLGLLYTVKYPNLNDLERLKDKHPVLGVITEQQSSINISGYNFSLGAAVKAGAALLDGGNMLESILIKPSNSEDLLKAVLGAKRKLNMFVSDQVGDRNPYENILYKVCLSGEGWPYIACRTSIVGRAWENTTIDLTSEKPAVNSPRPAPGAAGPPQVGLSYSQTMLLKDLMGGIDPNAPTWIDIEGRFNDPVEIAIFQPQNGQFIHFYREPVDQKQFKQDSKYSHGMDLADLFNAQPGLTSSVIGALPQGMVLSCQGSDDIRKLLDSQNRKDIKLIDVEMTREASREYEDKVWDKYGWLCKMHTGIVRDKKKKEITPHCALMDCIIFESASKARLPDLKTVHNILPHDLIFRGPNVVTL
Consider `O=C(O)c1cc(=O)c2ccccc2o1`, for which the Potency result was “inactive”. The result for `CC(C(=O)O)c1ccc(C(=O)c2ccccc2)s1` (stereo not drawn) reads “inactive”; that for `CCCCCCCCCCCCOCCO`, “inactive”; that for `Cc1cc(C)nc(NS(=O)(=O)c2ccc(N)cc2)n1`, “inactive”. In the case of `CCOC(=O)C1=C(C)NC(C)=C(C(=O)OC)C1c1cccc([N+](=O)[O-])c1` (stereo not drawn), the Potency result is “inactive”. The result for `O=C1CC(c2ccc(Cl)cc2)CC(=O)N1` reads “inactive”; that for `Cc1cc(O)cc(C)c1Cl`, “inactive”; that for `CCN(CC)C(=O)c1ccc(O)c(OC)c1`, “inactive”. The result for `CCCCCCCN(CC)CCCC(O)c1ccc(NS(C)(=O)=O)cc1` (stereo not drawn) reads “inactive”. The result for `CC(O)C(=O)O` (stereo not drawn) reads “inactive”; that for `COc1cc(OC)c(C(=O)CCCN2CCCC2)c(OC)c1`, “inactive”; that for `NS(=O)(=O)c1ccc(C(=O)O)cc1`, “inactive”.

With `OC1(c2ccc(Cl)cc2)CCNCC1`, the Potency result was “inactive”.

For the molecule `Cc1cccc(C)c1NC(=O)c1cc(S(N)(=O)=O)c(Cl)cc1O`, the Potency entry is “inactive”.

Consider `O=C(O)Cc1sc(-c2ccccc2)nc1-c1ccc(Cl)cc1`, for which the Potency result is “inactive”. In the case of `CN=C(NC#N)NCCSCc1nc[nH]c1C` it was “inactive”; in that of `CCCCOC(=O)c1ccc(O)cc1`, “inactive”. The result for `C[N+](C)(C)CCCCCC[N+](C)(C)C` reads “inactive”; that for `CC(=O)OCC1=C(C(=O)O)N2C(=O)[C@@H](NC(=O)Cc3cccs3)[C@H]2SC1`, “inactive”; that for `CCn1cc(C(=O)O)c(=O)c2cc(F)c(N3CCNC(C)C3)c(F)c21` (stereo not drawn), “inactive”.

Regarding `Clc1ccc2nsnc2c1NC1=NCCN1`, the Potency result was “inactive”. Regarding `O=C1[C@@H]2[C@H]3CC[C@H](C3)[C@@H]2C(=O)N1CCCCN1CCN(c2ncccn2)CC1`, the Potency result was “inactive”. The result for `CCOC(=O)c1ccccc1O` reads “inactive”.
